HCMV inh – human cytomegalovirus inhibition | HFF cells, HCMV-luciferase reporter, 72 h; hits give low values | activity change, negative = inhibition, % at 57.5 µM | 410,000 tested, 4.5% active | AID 1259415; in the data active means activity change below about -60%; inconclusive means no clear call, values can overlap the other calls; inactive means above about -39%
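Two-dose cell screen: HFF monolayers treated with compounds and infected with luciferase-expressing HCMV at 1 PFU/cell, 72 h at 37C, then lysed for luciferase measurement.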
RE007 growth inh – less growth of the S. pombe RE007 Vpr strain; S. pombe RE007 Vpr strain, BacTiter-Glo ATP luminescence, 24 h; 360,000 tested, 0.21% active; Potency, µM (doses to about 92.2 µM), most hits filed as inhibitors; active means well fitted falling curve with a large enough effect; inconclusive means small, poorly fitted or top-dose-only effect; inactive means no such curve, though single readings can be large or run the other way; further: nearly all actives have a fitted effect of over 50% in size
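Fission yeast RE007 carrying one integrated HIV-1 vpr copy, seeded at OD 0.01 in PMG+AL medium with 23 nL pinned compound. Grown 24 h at 30 degrees; viability read by BacTiter-Glo luminescence after 5 min.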
FMDV inh – foot and mouth disease virus antiviral activity; FMDV antiviral cell-based qHTS; Potency, µM (series often up to 57.9 µM), most hits filed as inhibitors; 410,000 tested, 1.2% active; calls by dose curve; tested in HEK293T cells; further: read-out not given here; nearly all actives have a fitted effect of over 45% in size
Giardia FBPA inh – Giardia lamblia aldolase inhibition; purified Giardia FBPA; Potency, µM (titrated, usually from 59.6 µM), actives largely listed as inhibitors; 290,000 tested, 0.71% active; AID 2451; further: nearly all actives have a fitted effect of over 55% in size
Target sequence (A8B2U2 whole entry, looked up): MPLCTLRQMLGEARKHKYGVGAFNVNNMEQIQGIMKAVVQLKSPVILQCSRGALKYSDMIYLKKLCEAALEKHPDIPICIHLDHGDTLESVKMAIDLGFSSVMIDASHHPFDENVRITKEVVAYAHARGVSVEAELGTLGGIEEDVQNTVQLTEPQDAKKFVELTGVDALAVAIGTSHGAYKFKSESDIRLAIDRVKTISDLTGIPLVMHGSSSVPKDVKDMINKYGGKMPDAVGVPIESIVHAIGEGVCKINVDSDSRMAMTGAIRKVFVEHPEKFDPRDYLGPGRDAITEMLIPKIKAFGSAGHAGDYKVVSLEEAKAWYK
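Giardia FBPA (40 nM reagent) was preincubated 10 min at RT with compound (up to 57.5 uM final), then substrate plus GAPDH/TPI/NAD/arsenate coupling system with diaphorase/resazurin was added; resorufin fluorescence (525/598 nm) was read after 20 min.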
TbPYK inhibitor – inhibitors of Trypanosoma brucei pyruvate kinase; TbPYK enzyme, Kinase-Glo Plus ATP luminescence, 45 min; 410,000 tested, 0.12% active; AID 624173; Potency, µM (top dose mostly 76.8 µM), hits mostly inhibitors; Q57TT1; further: nearly all actives have a fitted effect of over 50% in size
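Glycolytic pyruvate kinase of T. brucei was incubated with substrate, test compound and 130 uM ADP for 45 minutes at room temperature. Luminescent Kinase-Glo Plus signal was measured after 10 minutes.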
Sm TGR inh – inhibitors of Schistosoma mansoni thioredoxin glutathione reductase; 360,000 tested, 3% active; Q962Y6; Potency, µM (titrated, usually from 114 µM), actives largely listed as inhibitors; purified TGR, DTNB reduction, TNB absorbance 405 nm; further: nearly all actives have a fitted effect of over 60% in size
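First, TGR (20 nM dispensed) and NADPH were mixed with compound. Second, a 15 min room-temperature incubation followed. Third, further NADPH and then DTNB were added to start the reaction. Finally, TNB absorbance was monitored kinetically.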
A number is an active result; i = inactive; ? = inconclusive; nt = no result given; ! = a repeat was not active; [ ] = remark or other dose. Rows were chosen to be rich in hits. Some 7.7% of all compounds tested hit in one or more screens of this group. Unless noted, the call rests on the fitted dose curve; in most records, active means well fitted curve in the direction sought with a large enough effect; inconclusive means small, poorly fitted or top-dose-only effect, or another doubt; inactive means no such curve, though single readings can be large; an effect the other way counts as inactive or inconclusive.

SMILES	HCMV inh	RE007 growth inh	FMDV inh	Giardia FBPA inh	TbPYK inhibitor	Sm TGR inh
CCCCNC(=O)C1(C)CCC(=O)N1CCCn1ccnc1 (stereo not given)	-71	i	i	nt	i	nt
Cc1ccc(NC(=S)NC(NC(=O)c2ccccc2)C(Cl)(Cl)Cl)c(C)c1 (stereo not given)	-68	i	?	i	i	i
Cc1noc(C)c1COc1cccc(C(=O)Nc2ccc3c(c2)OCO3)c1	i	i	i	i	i	i
Cc1ccc(N(CC2=NCCN2)c2cccc(O)c2)cc1	-65.9!	i[18.4 µM]	i	?	i	i
O=CN1CCc2c([nH]c3ccccc23)C1c1cccc2cccnc12 (stereo not given)	nt	nt	i	i	nt	nt
COCCNc1oc(/C=C/c2ccc(F)cc2)nc1S(=O)(=O)c1ccccc1	i	i	i	i	i	32µM
CCCN(CCC)CCCNC(=O)c1cc2c(-c3ccc(Cl)cc3)nn(C)c2s1	-89	nt	i	nt	i	i
Cc1[nH]c2ccccc2c1C(=O)COC(=O)c1c(-c2ccccc2Cl)noc1C	-74	i	i	i	i	i
COc1cccc(CNC(=O)c2c(C)nn(-c3ccc(F)cc3)c2-n2cccc2)c1	i	nt	?	nt	i	i
CC(C)N1C(=O)CC2(CC[N+](C)(CCOC(=O)C(c3ccccc3)c3ccccc3)CC2)C1=O (stereo not given)	i	i	i	?	i	50.1µM
O=C(c1cccc(S(=O)(=O)N2CCOCC2)c1)N1CCN(C/C=C/c2ccccc2)CC1	i	i	i	nt	i	i
Cc1noc(C)c1COc1ccccc1C(=O)N1CCN(S(=O)(=O)c2cccc(Cl)c2)CC1	i	i	i	nt	i	i
O=c1oc2c3c4c(cc2c2c1CCC2)OCCN4CCC3	-68	i	i	i	i	i
Cc1cccc(CNC(=O)c2cc3cc(S(=O)(=O)N4CCCCC4)ccc3n2C)c1	i	nt	i	nt	i	i
Nc1ccc(-c2nc3ccc(N)cc3o2)cc1	i	i	i	i	i	i
Cc1cc(C)c2nc3nc(C)c(C)cc3c(N)c2c1	-99	?	i	i	i	nt
CCC1=C2CC[C@H]3C(=O)N(CC(=O)OC)C(=O)[C@H]3[C@H]2[C@@]2(C)C(=NCCc3c[nH]c4ccccc34)OC(=O)N2C1=O	nt	nt	nt	i	nt	nt
COc1ccc(-c2nc(CSCC(=O)NCCc3ccccc3)c(C)o2)cc1	i	nt	i	nt	i	?
O=C1C2C3C=CC(CC3)C2C(=O)N1c1ccc(Br)cc1[N+](=O)[O-] (stereo not given)	i	i	i	i	i	i
CCn1c(SCc2ccccc2C)nc(=O)c2c(C(=O)OC)cc(C3CC3)nc21	i	nt	?	nt	i	i
COC(=O)/C=c1/s/c(=C(\C#N)C(=O)NCc2ccco2)n(-c2ccccc2)c1=O	i	i	i	i	i	i
Cc1cccc(C(=O)NNC(=O)c2cccc(C)c2)c1	i	i	i	i	i	i
Cc1cc(/C=C2\Cc3ccccc3C2=O)c(C)n1-c1ccccc1	?	i	13µM	?	i	i
Cc1nn2c(=O)cc(COC(=O)c3ccc(NC(=O)COc4ccccc4F)cc3)nc2s1	i	nt	10µM	nt	i	i
CNC(=O)[C@@H]1C[C@H](NC2CCCCCCC2)CN1Cc1cccc(OC)c1OC	nt	nt	i	nt	nt	nt
SMILES	HCMV inh	RE007 growth inh	FMDV inh	Giardia FBPA inh	TbPYK inhibitor	Sm TGR inh
O=C(c1ccccc1F)N(Cc1cc2cc3c(cc2nc1N1CCOCC1)CCC3)CC1CCCO1 (stereo not given)	nt	nt	i	nt	nt	nt
COc1ccc2c(c1)[C@@H](NC(=O)OCc1ccccc1)[C@H](C)[C@@H](c1ccccc1)N2Cc1cccc(F)c1	i	nt	nt	nt	nt	nt
O=C(O)c1ccc(-n2cc(-c3cc4ccccc4oc3=O)[nH]c2=S)cc1	-64.3	i	i	i	?	?
O=C(Nc1ccc(Cl)cc1F)c1oc(=O)c2ccccc2c1-c1ccccc1	?	nt	?	nt	i	i
COc1ccccc1/C=N/NC(=O)c1ccc(NC(=O)c2ccccc2Br)cc1	-66	i	i	i	i	i
Cc1cccc(-n2c(CNC(=O)c3cccc([N+](=O)[O-])c3C)n[nH]c2=S)c1	i	i	i	i	8.9µM	i
COc1ccc(CCN2C(=O)CCC2(C)C(=O)NCc2cccnc2)cc1OC (stereo not given)	i	i	i	i	i	i
CC(=O)COC(=O)C1CCN(S(=O)(=O)c2cc([N+](=O)[O-])ccc2Cl)CC1	i	i	i	?	i	7.94µM
O=C(c1ccccc1Cc1ccccc1)N1CCN(S(=O)(=O)c2ccccc2Br)CC1	-72	i	?	nt	i	i
O=C(OCc1nnc(-c2ccccc2)o1)C1CC(=O)N(Cc2ccco2)C1 (stereo not given)	?	i	i	i	i	14µM
Cc1cccc(N2CCN(C(=O)c3cc4c(=O)n(C)c5ccccc5c4n3C)CC2C)c1 (stereo not given)	nt	i	15.8µM	?	i	i
O=C(CC(c1ccc(F)cc1)c1ccco1)N1CCOCC1 (stereo not given)	i	i	i	i	i	i
COc1ccc2c(c1)C(=O)[C@@H](OC(=O)NCc1ccco1)[C@H](c1ccc(OC)c(Br)c1)O2	nt	nt	nt	i	nt	nt
COc1ccc(-n2c(-c3ccc(Br)cc3)c[n+]3c2CCCCC3)cc1	-87.3	i	i	i	i	i
Cc1[nH]c2ccccc2c1C(=O)C(=O)N1c2ccccc2CC1C (stereo not given)	-62	i	?	i	i	?
CCCc1nc2cccnc2n1C1CCN(C(=O)CC2NC(=O)c3ccccc32)CC1 (stereo not given)	nt	nt	i	nt	nt	nt
COc1ccc(N=C2NC(=O)/C(=C\C=C\c3ccccc3)S2)cc1	i	i	i	i	i	i
O=C(Nc1cccc(-c2nc3ccccc3o2)c1)C(F)(F)F	-103	nt	32µM	nt	i	i
COc1ccccc1NC(=O)Cn1c(=O)n(CC2CCC(C(=O)NCCc3ccccc3)CC2)c(=O)c2ccccc21 (stereo not given)	i	nt	i	nt	i	i
O=C1Nc2cc(C(=O)N3CCN(c4ccccc4F)CC3)ccc2NC1CSCc1ccccc1F (stereo not given)	nt	nt	nt	i	nt	?
CCOc1ccccc1NC(=O)CSc1nc2c([nH]c3ccccc32)c(=O)n1-c1ccccc1	i	nt	i	nt	i	i
C[n+]1ccccc1/C=C/c1ccc(F)c(F)c1	?	i	i	i	i	i
COc1ccccc1C1CN(Cc2cnn(C)c2C)Cc2ccccc2O1 (stereo not given)	nt	nt	i	nt	nt	nt
COc1ccc(-n2c(-c3ccccc3)cc3c2CCCC3=O)cc1	i	i	i	i	i	i
Cc1ccc(-c2nnc(SCC(=O)N3CCCc4ccccc43)o2)cc1	i	nt	i	nt	i	i
O=c1c2cc(N3CCOCC3)ccc2[nH]c(=S)n1Cc1ccco1	i	i	i	?	?	8.9µM
c1ccc(-c2nc(N3CCCCCC3)c3ccccc3n2)nc1	-99	i	25µM	i	i	i

High-throughput results from PubChem BioAssay.
